From ChEMBL document CHEMBL3433997, “St. Jude Leishmania screening dataset” (2016) come the findings set out here.

The term inhibition denotes the change of the read-out against control, counted positive when it falls.

Assay type in all cases: functional
Test [1] has as its target Solute carrier family 2, facilitated glucose transporter member 1 (Homo sapiens) (UniProt P11166). In words: ST_JUDE_LEISH: Cytotoxicity at 2uM final concentration against transgenic Leishmania Mexicana promastigotes LmGLUT1 that are glucose transport deficient and complemented with the human glucose transporter GLUT1. Activity is measured by DNA content using SYBR green in vitro.

Test [2] addresses Hexose transporter 1 (Plasmodium falciparum) (UniProt O97467). Briefly: ST_JUDE_LEISH: Cytotoxicity at 2uM final concentration against transgenic Leishmania Mexicana promastigotes LmPfHT that are glucose transport deficient and complemented with the Plasmodium falciparum hexose transporter. Activity is measured by DNA content using SYBR green in vitro.
The target in test [3] is Glucose transporter (Leishmania mexicana) (UniProt O61059). In words: ST_JUDE_LEISH: Cytotoxicity at 2uM final concentration against transgenic Leishmania Mexicana promastigotes LmGT2 that are glucose transport deficient and complemented with the L. Mexicana glucose transporter 2. Activity is measured by DNA content using SYBR green in vitro.

Sequence of Solute carrier family 2, facilitated glucose transporter member 1 (Homo sapiens) (P11166 whole entry): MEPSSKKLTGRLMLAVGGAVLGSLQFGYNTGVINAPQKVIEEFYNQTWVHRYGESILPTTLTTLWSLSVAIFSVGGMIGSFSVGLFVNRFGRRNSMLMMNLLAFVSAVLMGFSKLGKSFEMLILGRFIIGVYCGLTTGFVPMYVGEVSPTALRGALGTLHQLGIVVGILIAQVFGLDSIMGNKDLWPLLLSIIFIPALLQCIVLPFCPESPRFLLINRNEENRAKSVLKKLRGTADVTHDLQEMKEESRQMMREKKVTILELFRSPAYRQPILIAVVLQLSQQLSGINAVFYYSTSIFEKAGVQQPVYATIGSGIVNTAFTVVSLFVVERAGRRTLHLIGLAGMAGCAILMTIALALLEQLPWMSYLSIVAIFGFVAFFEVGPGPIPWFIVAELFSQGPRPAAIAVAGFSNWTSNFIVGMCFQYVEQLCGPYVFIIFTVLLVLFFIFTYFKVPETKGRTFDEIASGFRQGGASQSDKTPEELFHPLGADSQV

As for `Cc1cccc2nc(-c3ccc(-c4ccc(NC(=O)Nc5ccc(F)c(F)c5F)cc4)cc3)[nH]c12`, the results for the inhibition in test [1], in test [2] and in test [3] were 8.48%, 8.02% and 7.14%, respectively.
The corresponding values for `NC1=NC2(CCCCC2)N(Cc2ccc(Cl)c(Cl)c2)C(N)=N1` are -1.03%, -0.28% and -0.42%.
The corresponding values for `CC(C)(C)c1ccc(NC(=O)c2cccc(CN3CCN(Cc4cccc(O)c4)CC3)c2)cc1` are 0.93%, -0.15% and 0.64%.
As to `Fc1ccc2[nH]c(-c3cccc(-c4cccc(CN5CCN(c6ccncc6)CC5)c4)c3)nc2c1`, the inhibition in test [1] stood at 0.24%; in test [2] it was 1.73%; in test [3] it was 0.3%.
The corresponding values for `N#Cc1ccc(N2CCN(Cc3ccc(-c4ccc(-c5nc6cc(C(F)(F)F)ccc6[nH]5)cc4)cc3)CC2)nc1` are 2.63%, 4.69% and 1.55%.
The corresponding values for `COc1cccc(OC2CCN(C(=O)c3cc(C(C)(C)C)nn3Cc3ccccc3)CC2)c1` are 1.4%, 0.53% and 1.38%.
The corresponding values for `Cc1ccc(NC(=O)NC2CCN(CCCCCNC(=O)/C=C/c3ccc(Cl)c(Cl)c3)CC2)cc1C` are -0.29%, -0.57% and -1.51%.
In the case of `CCOC(=O)COc1cccc(CNc2ccc3nc(N)nc(N)c3c2)c1`, the inhibition in test [1] is 2.95%; in test [2] it was 1.84%; in test [3] it was 1.48%.
The corresponding values for `CCc1cn2c3c(cc(C(=O)N[C@@H](Cc4ccccc4)[C@H](O)CNC(C)C)cc13)N(C)S(=O)(=O)C2` are -2.02%, -1.87% and 0.06%.
The corresponding values for `CC(C)OC(=O)c1cccnc1SCC(=O)Nc1ccc(C(F)(F)F)cc1Cl` are 1.58%, 1.68% and 3.79%.
The corresponding values for `Cc1nc(C)c(-c2ccc(C(=O)c3ccccc3)cc2)c(O)c1Br` are 5.44%, 5.49% and 5.35%.
For the compound `Cc1cccc2nc(-c3ccc(-c4ccc(NC(=O)C(C)CN(C)C)cc4)cc3)[nH]c12` (stereo unspecified), the inhibition is 11.2% in test [1], 9.44% in test [2] and 5.39% in test [3].
